From PubChem BioAssay
Pf growth 96h – Primary qHTS for delayed death inhibitors of the malarial parasite plastid, 96 hour incubation; P. falciparum luciferase reporter growth, 96 h; Potency, µM (top dose mostly 28.7 µM), for inactives: at the highest dose activity change, negative = inhibition, hits mostly inhibitors; hit rate 6.9% among 320,000; AID 504834, 2011; note: potency is the fitted concentration of half-maximal effect; % is set by controls: 0 for no effect and ±100 for the full control effect
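Parasite growth measured via integrated firefly luciferase reporter in P. falciparum. Infected erythrocytes at 2% hematocrit, 0.05% parasitemia final were treated 96 hours at 37 C under 5% CO2, and luminescence was read.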
HCV inhibitor – qHTS Assay for Inhibitors of Hepatitis C Virus (HCV). Huh7.5.1 HCVcc-Cre infection, luciferase reporter, 44 h. Potency, µM (titrated, usually from 41.8 µM), for the others: top-dose activity change, negative = inhibition, hits mostly inhibitors. hit rate 3.4% among 340,000; note: potency is the fitted concentration of half-maximal effect; % is set by controls: 0 for no effect and ±100 for the full control effect
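Seed cells (1,000/well) for 4 h; treat with compound and infect with HCVcc-Cre, moi about 0.5. Incubate 44 h, then detect luciferase activity.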
CHX counter – Cycloheximide Counterscreen for Small Molecule Inhibitors of Shiga Toxin | cell reporter, cycloheximide protein synthesis inhibition counterscreen | max response, % | hit rate 12% among 300,000 | AID 2314, 2010; in the data active = max response mostly above about 13%, no sharp cut-off; inactive = mostly below about 14%; note: read at 38.3 µM for the half of the compounds with a filed dose; 0% is about no effect
AMA1-RON2 inh – qHTS for Inhibitors of AMA1-RON; Towards Development of Antimalarial Drug Lead: Primary Screen. Plasmodium falciparum AMA1 (3D7) - RON2 peptide interaction. AlphaScreen AMA1-biotinylated RON2 peptide binding. Potency, µM (top dose mostly 58.2 µM), inactives show top-dose activity change, negative = inhibition, actives largely listed as inhibitors. hit rate 0.2% among 360,000. AID 720542, 2013;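 note: potency is the fitted concentration of half-maximal effect; 0% = vehicle wells and -100% = peptide control; nearly all actives have a fitted effect of over 45% in size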
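AMA1 (3D7) with his tag at 25 nM final met compounds first, then biotinylated RON2 peptide at 25 nM; detection used donor plus acceptor beads, 10 µg/mL apiece, read by AlphaScreen after 30 min at room temperature.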
Shiga toxin inh – A qHTS for Small Molecule Inhibitors of Shiga Toxin; inhibition, % at 38.7 µM; Vero cells, Shiga toxin protein synthesis inhibition reporter; hit rate 9.2% among 290,000; in the data active = inhibition mostly above about 28%, no sharp cut-off; inactive = mostly below about 43%; note: 0% is about no effect
Pf growth 48h – Primary qHTS for delayed death inhibitors of the malarial parasite plastid, 48 hour incubation; P. falciparum luciferase growth in erythrocytes, 48 h; Potency, µM (doses to about 28.7 µM), inactives show top-dose activity change, negative = inhibition, usual class: inhibitors; hit rate 5.9% among 310,000; AID 504832, 2011; note: potency is the fitted concentration of half-maximal effect; % is set by controls: 0 for no effect and ±100 for the full control effect
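Luminescence readout; reporter = integrated firefly luciferase in P. falciparum. RBC culture at 2% hematocrit, 0.1% parasitemia final, 37 C/5% CO2; decreased signal taken as growth inhibition.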
Active calls of the source: *; i = inactive; u = inconclusive; x = not tested or not shown; [ ] = dose if it differs, or a comment. Sampled rows, rich in hits. Any-hit rate of the full collection: about 21%. Unless noted, calls come from the whole dose curve; as a rule, active = well fitted curve in the direction sought with a large enough effect; inconclusive = small, poorly fitted or top-dose-only effect, or another doubt; inactive = no such curve, though single readings can be large; an effect the other way counts as inactive or inconclusive.

SMILES | Pf growth 96h | HCV inhibitor | CHX counter | AMA1-RON2 inh | Shiga toxin inh | Pf growth 48h
CN(C)c1ccc(N2CC(C)(C)C2=O)cc1 | 52% | -20% | 33* | -9% | 44* | -3%
CCC(C)[C@H](NC(=O)N1CCCC1)C(=O)O (stereo not given in full) | 6.6µM* | 18% | 1 | 1% | -9 | x
CCOC(=O)Cn1c(N2CCOCC2)nc2c1c(=O)[nH]c(=O)n2C | 12µM* | 12% | -3 | 2% | 8 | -7%
CCCn1c2c(c(=N)c3c1CCC3)CCCC2 | 0.12µM* | 12% | -3 | 23%[11.6 µM] | -4 | 0.37µM*
BrC(=C\c1ccccc1)/C=N/Nc1ccc2nncn2n1 | 13% | u | 11 | 33% | 18 | -13%
COc1ccccc1NC(=O)c1cc(S(=O)(=O)N2CCCC2)cn1C | u | -13% | -1 | 2% | 9 | -25%
O=C(Nc1ccc(N2CCCCC2)cc1)c1cccnc1 | u | u | 22* | -4% | 129* | 113%
CCCOc1cccc(C(=O)Nc2ccc(CN3CCOCC3)cc2)c1 | u | u | -1 | 3% | 5 | -6%
C/C(=N\NC(=O)c1c(Cl)c(C)nn1C)c1ccc(NC(=O)c2ccncc2)cc1 | u | u | 12* | 10% | 26 | u
COc1ccccc1-c1cnc(C(O)c2cccc(CN3CCCCC3)c2)[nH]1 (stereo not given) | x | x | x | -4% | x | x
CCNC(=O)C12CCC(C)(C(=O)O1)C2(C)C (stereo not given) | 15% | 5% | -13 | 0% | -8 | 17%
C=CCN1C(=O)/C(=C/C=C2/N(CC)c3ccc(S(=O)(=O)N(C)C)cc3N2CC)SC1=S | -3% | u | -4 | 0% | -11 | u
O=C1C=C(NNC(=O)c2ccccc2Br)CCC1 | -8% | 2% | -3 | -18% | -2 | 14%
CCOC(=O)c1cnc(-n2nc(C)cc2C)nc1NCCc1ccccc1 | -9% | -20% | 7 | 21% | -3 | 4.1µM*
CC(C)Cc1nnc(NC(=O)c2cc([N+](=O)[O-])ccc2N2CCOCC2)s1 | 98% | x | 19* | 2% | 21 | 22%
CC1CCc2c(sc3nc(CSc4n[nH]c(N)n4)[nH]c(=O)c23)C1 (stereo not given) | 3% | 5% | 13 | -1% | 37* | -2%
CCNC(=O)C1(C)CCCN(C(=O)c2cccnc2Oc2ccccc2)C1 (stereo not given) | x | x | x | 0% | x | x
COc1ccccc1CNC(=O)COC(=O)Cc1c(F)cccc1Cl | 12% | 5% | 8 | -16% | 16 | 5%
O=C(CSc1ccc2nnc(-c3cccnc3)n2n1)NCc1ccco1 | -17% | 0% | 3 | -2% | -19 | x
O=C(COC(=O)c1ccc(Cl)nc1)c1ccc2c(c1)OCCO2 | 38% | 15% | 44* | 0% | 100* | 37%
Nc1oc2ccccc2c(=O)c1-c1ccc2c(c1)OCO2 | 4% | 5% | 41* | 2% | 72* | -20%[0.00184 µM]
CCOc1ccc(/C=N/Nc2ccccn2)cc1 | 7% | -21% | 34* | 12% | 70* | i
O=C(Cc1ccc([N+](=O)[O-])cc1)OCc1c(F)cccc1Cl | 0% | 3% | 17* | -3% | 56 | 124%
O=C(COC(=O)CCSc1ccc(Cl)cc1)NCc1ccccc1 | -9% | 10% | -4 | 14% | 6 | -9%
O=Cc1ccc(C(=O)OCC(=O)N2CCCC2)cc1 | 18% | 13% | -2 | 15% | 18 | 16%
CCOC(=O)c1sc(NC(=O)c2ccc(S(=O)(=O)N3CCOCC3)cc2)cc1C | 5.9µM* | u | -4 | -4% | 33 | u
